Data reported in PubChem BioAssay (EPA / NIEHS).
Records with an inconclusive call do not appear. The source made the active and inactive calls. How the source made its calls, unless noted: active means hit-call score of the fitted dose curve at least 0.9, where 1 is the maximum; inconclusive means response in the unintended direction; inactive means score below 0.9.

Experiments:
[1] = TOX21_p53_BLA_p2_viability: Viability Assessment in the Tox21 HCT-116 p53 Agonism Beta-lactamase Assay, Phase 2 (AID 2283591);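 further: compound exposure lasted 16 h at 37 °C; actives lower the ATP signal meaning cytotoxicity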
How it was run: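 Cytotoxicity readout: CellTiter-Glo ATP luminescence, 30 min at room temperature, after the beta-lactamase read. Cells were HCT116 exposed 16 h at 37C to compounds pin-transferred at 217-fold dilution from DMSO stocks.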

[2] = molecular target: Cellular tumor antigen p53 (Homo sapiens) (UniProt P04637); assay: TOX21_p53_BLA_p2_ratio: Tox21 HCT-116 p53 Agonism Beta-lactamase Assay, Ratio, Phase 2 (AID 2283592)
Cellular tumor antigen p53 (Homo sapiens), sequence (P04637 whole entry, looked up): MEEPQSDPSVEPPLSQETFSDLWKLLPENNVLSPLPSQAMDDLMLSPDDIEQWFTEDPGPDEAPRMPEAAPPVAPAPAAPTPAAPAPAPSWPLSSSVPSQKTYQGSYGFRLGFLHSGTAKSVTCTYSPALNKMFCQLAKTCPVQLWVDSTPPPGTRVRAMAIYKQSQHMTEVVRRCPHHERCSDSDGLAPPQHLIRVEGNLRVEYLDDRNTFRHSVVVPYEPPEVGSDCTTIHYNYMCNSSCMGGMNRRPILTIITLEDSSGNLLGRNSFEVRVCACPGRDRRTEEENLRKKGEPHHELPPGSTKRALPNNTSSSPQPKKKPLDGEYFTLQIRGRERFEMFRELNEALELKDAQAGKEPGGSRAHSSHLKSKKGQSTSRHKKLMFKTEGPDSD
How it was run: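 HCT116 cells carrying a p53-responsive beta-lactamase reporter were plated, incubated 5 h at 37C, then dosed with compounds in DMSO (217-fold dilution) for 16 h. CCF4-AM substrate was added for 2 h at room temperature; the 460/530 nm emission ratio gave gain-of-signal activity relative to DMSO.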

[3] = TOX21_p53_BLA_p3_viability: Viability Assessment in the Tox21 HCT-116 p53 Agonism Beta-lactamase Assay, Phase 3 (AID 2283593);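 further: cells exposed to compound for 16 h before reading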
How it was run: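 Cellular ATP was quantified by CellTiter-Glo luminescence, read after 30 min at room temperature. Beforehand, HCT116 cells (4000/well) received compound 5 h post-seeding, 217-fold diluted from DMSO, then incubated 16 h at 37C.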

[4] = molecular target: Cellular tumor antigen p53 (Homo sapiens) (UniProt P04637); assay: TOX21_p53_BLA_p3_ratio: Tox21 HCT-116 p53 Agonism Beta-lactamase Assay, Ratio, Phase 3 (AID 2283596)
How it was run: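 HCT116 p53-bla cells (4000/well) given compound in DMSO (217-fold dilution) after 5 h, incubated 16 h at 37C. CCF4-AM substrate 2 h at room temperature; 460/530 nm emission ratio, gain fitted against DMSO.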

[5] = TOX21_p53_BLA_p5_viability: Viability Assessment in the Tox21 HCT-116 p53 Agonism Beta-lactamase Assay, Phase 5 (AID 2283600)
How it was run: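 Cells were plated at 4000/well, rested 5 h at 37C, then given compounds in DMSO (217-fold dilution) for 16 h at 37C, 5% CO2. Following the CCF4-AM beta-lactamase read, CellTiter-Glo was added and luminescence was read after 30 min at room temperature.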

[6] = molecular target: Cellular tumor antigen p53 (Homo sapiens) (UniProt P04637); assay: TOX21_p53_BLA_p4_ratio: Tox21 HCT-116 p53 Agonism Beta-lactamase Assay, Ratio, Phase 4 (AID 2283601)
How it was run: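 Signal is the blue/green (460nm/530nm) ratio of cleaved versus uncleaved CCF4-AM substrate, read after 2 h substrate loading. Cells were HCT116 carrying the p53-responsive beta-lactamase reporter, dosed 16 h at 37C, 5% CO2; CellTiter-Glo measured in parallel.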

[7] = molecular target: Cellular tumor antigen p53 (Homo sapiens) (UniProt P04637); assay: TOX21_p53_BLA_p5_ratio: Tox21 HCT-116 p53 Agonism Beta-lactamase Assay, Ratio, Phase 5 (AID 2283599)
How it was run: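 Beta-lactamase reporter ratio (blue 460 nm over green 530 nm, 405 nm excitation) after 2 h CCF4-AM loading, in HCT-116 cells exposed 16 h at 37 C to compounds pinned at 217-fold dilution. Increases relative to DMSO baseline scored.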

[8] = molecular target: THRA (gene 7067) (UniProt P10827); assay: TOX21_TRA_COA_Antagonist_Followup_ratio: Tox21 Thyroid Hormone Receptor alpha Antagonism through Coactivator Recruitment Follow-Up Assay, Ratio (AID 2283953)
THRA (gene 7067), sequence (P10827 whole entry, looked up, the tested form may be a part): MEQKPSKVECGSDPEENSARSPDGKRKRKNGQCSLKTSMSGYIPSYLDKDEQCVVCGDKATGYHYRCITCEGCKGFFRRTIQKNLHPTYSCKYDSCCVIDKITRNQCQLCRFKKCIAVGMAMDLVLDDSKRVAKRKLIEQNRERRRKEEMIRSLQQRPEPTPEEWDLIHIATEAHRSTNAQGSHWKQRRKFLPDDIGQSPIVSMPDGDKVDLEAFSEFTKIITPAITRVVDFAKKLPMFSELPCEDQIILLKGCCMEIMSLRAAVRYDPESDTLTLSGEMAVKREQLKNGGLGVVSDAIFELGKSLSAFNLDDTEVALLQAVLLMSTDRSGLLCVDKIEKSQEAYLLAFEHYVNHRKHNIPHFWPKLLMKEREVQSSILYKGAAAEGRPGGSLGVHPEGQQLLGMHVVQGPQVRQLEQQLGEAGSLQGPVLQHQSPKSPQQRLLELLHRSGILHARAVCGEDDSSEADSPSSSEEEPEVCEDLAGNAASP
How it was run: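 This follow-up to the GH3 luciferase screen checks specificity in a cell-free format. It measures SRC-2 coactivator peptide binding to TRα LBD by TR-FRET and scores loss of ratio signal relative to DMSO.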

[9] = TOX21_TRB_BLA_Antagonist_Followup_viability: Viability Assessment in the Tox21 Thyroid Hormone Receptor beta Antagonism Beta-lactamase (BLA) Follow-Up Assay (AID 2283961)
How it was run: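 HEK293T cells stably expressing GAL4-DBD/human TRβ-LBD with UAS-bla reporter, 3,000 cells/well in phenol red-free DMEM, 2% charcoal-stripped FBS. Compounds at 11 concentrations in triplicate, 18 h at 37C/5% CO2; viability by CellTiter-Glo luminescence after 30 min at room temperature.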

[10] = molecular target: Retinoic acid receptor RXR-alpha (Homo sapiens) (UniProt P19793); assay: TOX21_TR_RXR_BLA_Antagonist_Followup_ratio: Tox21 Thyroid Hormone Receptor beta Retinoid X Receptor alpha (RXRa) Antagonism Beta-lactamase (BLA) Follow-Up Assay, Ratio (AID 2283972)
Retinoic acid receptor RXR-alpha (Homo sapiens), sequence (P19793 whole entry, looked up): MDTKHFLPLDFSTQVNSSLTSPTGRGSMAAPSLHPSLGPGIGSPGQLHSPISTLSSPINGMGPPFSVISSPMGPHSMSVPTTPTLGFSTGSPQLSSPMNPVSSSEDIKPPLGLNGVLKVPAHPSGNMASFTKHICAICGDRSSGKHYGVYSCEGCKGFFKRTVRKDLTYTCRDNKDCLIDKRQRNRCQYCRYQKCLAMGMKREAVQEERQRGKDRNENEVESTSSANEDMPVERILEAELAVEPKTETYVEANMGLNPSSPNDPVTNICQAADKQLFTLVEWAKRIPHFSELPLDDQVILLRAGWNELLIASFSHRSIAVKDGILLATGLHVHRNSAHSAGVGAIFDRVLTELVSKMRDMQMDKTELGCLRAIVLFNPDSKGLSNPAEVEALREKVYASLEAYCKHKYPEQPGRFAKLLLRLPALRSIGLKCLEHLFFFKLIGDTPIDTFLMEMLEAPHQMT
How it was run: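 RXRa-UAS-bla HEK293T cells in phenol red-free DMEM with 2% charcoal-stripped FBS; compounds at 11 concentrations in triplicate, 16 h at 37C. LiveBLAzer FRET-B/CCF4-AM substrate 2 h at room temperature; read as 460:530 nm ratio versus DMSO.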

[11] = molecular target: Thyroid hormone receptor alpha (Rattus norvegicus) + Thyroid hormone receptor beta (Rattus norvegicus) (UniProt P18113+P63059); assay: TOX21_TR_LUC_GH3_Antagonist_Followup: Tox21 GH3 Thyroid Hormone Receptor Antagonism Luciferase Follow-Up Assay (AID 2283942)
How it was run: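 Confirmatory qHTS, antagonist mode: T3 (1.0 nM final) + test cpd, 15 conc, 92 uM–5nM final, GH3 rat pituitary line, 24 h, 37C. Luc reporter, RLU vs DMSO.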

[12] = molecular target: THRB (gene 7068) (UniProt P10828); assay: TOX21_TRB_BLA_Antagonist_Followup_ratio: Tox21 Thyroid Hormone Receptor beta Antagonism Beta-lactamase (BLA) Follow-Up Assay, Ratio (AID 2283958)
THRB (gene 7068), sequence (P10828 whole entry, looked up, the tested form may be a part): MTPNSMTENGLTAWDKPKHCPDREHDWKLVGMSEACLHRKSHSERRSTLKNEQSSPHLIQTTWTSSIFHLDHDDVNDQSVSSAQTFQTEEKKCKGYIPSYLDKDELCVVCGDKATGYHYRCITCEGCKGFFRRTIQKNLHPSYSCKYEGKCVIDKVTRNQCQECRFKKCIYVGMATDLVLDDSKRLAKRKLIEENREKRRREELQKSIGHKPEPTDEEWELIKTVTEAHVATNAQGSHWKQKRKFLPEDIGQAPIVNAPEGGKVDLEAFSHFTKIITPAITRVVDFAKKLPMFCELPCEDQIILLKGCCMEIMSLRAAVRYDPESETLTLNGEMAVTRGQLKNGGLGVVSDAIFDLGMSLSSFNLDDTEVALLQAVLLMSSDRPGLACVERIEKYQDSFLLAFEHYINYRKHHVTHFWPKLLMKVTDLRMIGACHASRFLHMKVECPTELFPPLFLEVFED
How it was run: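 In this antagonist-mode follow-up, a stably integrated GAL4-TRβ LBD fusion drives a UAS-beta-lactamase reporter in HEK293T cells. Loss of ratio signal relative to DMSO after 18 h treatment indicates activity; parallel CellTiter-Glo flags cytotoxicity.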

[13] = molecular target: THRB (gene 7068) (UniProt P10828); assay: TOX21_TRB_COA_Antagonist_Followup_ratio: Tox21 Thyroid Hormone Receptor beta Antagonism through Coactivator Recruitment Follow-Up Assay, Ratio (AID 2283967)
How it was run: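 Test compound was incubated with 5.0 nM GST-TRβ LBD in 0.10% BSA. Then 200 nM fluorescein-SRC-2 peptide and 2 nM terbium anti-GST antibody were added. TR-FRET (520:495 nm) was measured and normalized to DMSO and T3 controls.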

[14] = ACEA_ER_AUC_viability: ACEA Biosciences xCELLigence Real-Time Cell Analysis on Estrogen Receptor Agonism for Viability (AID 2283782);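 further: continuous compound exposure with impedance area under curve over 80 h; hit means loss of impedance signal meaning reduced cell growth or viability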
How it was run: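 T-47D; phenol red-free RPMI1640 + 10% CS-FBS; 8 conc., 1:4 serial, max 100 uM final, ≤0.5% DMSO; n = 2; continuous exposure; impedance monitored to 80 h post-dose; AUC vs DMSO.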

[15] = CCTE_Harrill_HTTr_Viability_MCF7: CCTE's 6-hour Cell Viability Assessment for the High-Throughput Transcriptomics (HTTr) Platform, in MCF-7 cells cultured in DMEM + 10% fetal bovine serum, Harrill Lab (AID 2284010; active means hit-call score of the fitted dose curve at least 0.9, where 1 is the maximum; inactive means score below 0.9)
How it was run: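 Viability measured through PI dye exclusion by high-content imaging at 6 h post-dosing.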

[16] = CCTE_Harrill_HTTr_Apoptosis_MCF7: CCTE's 6-hour Apoptosis Assessment for the High-Throughput Transcriptomics (HTTr) Platform, in MCF-7 cells cultured in DMEM + 10% fetal bovine serum, Harrill Lab (AID 2284011; active means hit-call score of the fitted dose curve at least 0.9, where 1 is the maximum; inactive means score below 0.9)
How it was run: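 MCF-7 cells in DMEM + 10% fetal bovine serum were exposed to chemicals for 6 hours over an eight-point dilution series. Caspase-3/7 activation was imaged by high content imaging with CellEvent Caspase 3/7 Green; bidirectional fitting used DMSO as baseline.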

[17] = TOX21_p53_BLA_p4_viability: Viability Assessment in the Tox21 HCT-116 p53 Agonism Beta-lactamase Assay, Phase 4 (AID 2283597);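 further: hits lower the luminescence signal meaning cytotoxicity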
How it was run: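 HCT116 p53-bla cells (4000/well) rested 5 h at 37C, then received compounds in DMSO (217-fold dilution) for 16 h at 37C, 5% CO2. CellTiter-Glo was added after the CCF4-AM read, and luminescence was read after 30 min at room temperature.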

Measured: AC50

COc1cc2c(cc1OC)CC(=O)N(CCCN(C)C[C@H]1Cc3cc(OC)c(OC)cc31)CC2
inactive: [1] | [2] | [3] | [4] | [5] | [6]

CC1(C)S[C@@H]2[C@H](NC(=O)C(N)c3ccccc3)C(=O)N2[C@H]1C(=O)OC1OC(=O)c2ccccc21 (stereo not given in full)
inactive: [1] | [2] | [3] | [4] | [7] | [6] | [8] | [9] | [10]

[O]=[Zr]
inactive: [1] | [2] | [3] | [4] | [5]

OCC(CO)N[C@H]1C[C@](O)(CO)[C@@H](O)[C@H](O)[C@H]1O
inactive: [1] | [2] | [3] | [4] | [5]

CCc1nccnc1CC
inactive: [1] | [2] | [3] | [4] | [5] | [6]

CCC1C(=O)OCC1Cc1cncn1C (stereo not given)
inactive: [1] | [2] | [3] | [4] | [5] | [6]

CC(=O)Nc1ccn(C2COC(COC(=O)c3ccccc3)O2)c(=O)n1 (stereo not given)
active: [2] 5.44 µM | [4] 11.7 µM
inactive: [1] | [3] | [7] | [6] | [11] | [8] | [12] | [13]

O=C(O)CCC(=O)OC[C@@H](NC(=O)C(Cl)Cl)[C@H](O)c1ccc([N+](=O)[O-])cc1
inactive: [1] | [2] | [3] | [4] | [5]

C1CCN(CN2CCCCC2)CC1
inactive: [1] | [2] | [3] | [4] | [6]

C(=C/c1ccccc1)/c1ccccc1
inactive: [1] | [2] | [3] | [4] | [5]

NC(=O)c1ncn([C@@H]2O[C@H](CO)[C@@H](O)[C@H]2O)c1N
inactive: [1] | [2] | [3] | [4] | [5] | [6]

CCCC(CCC)C(N)=O
inactive: [1] | [2] | [3] | [4] | [6]

O=C(NC1CCN(CCc2c[nH]c3ccccc23)CC1)c1ccccc1
inactive: [1] | [2] | [3] | [4] | [6]

CC(=O)OC1CCC(C(C)(C)C)CC1 (stereo not given)
inactive: [1] | [2] | [3] | [4] | [7] | [6]

O=C1C2CC3CC1CC(O)(C3)C2
inactive: [1] | [2] | [3] | [4] | [6]

CCCCC[C@H](O)/C=C/[C@H]1[C@H](O)CC(=O)[C@@H]1C/C=C\CCCC(=O)O
inactive: [1] | [2] | [3] | [4] | [5] | [6]

CCN(CC)CCNC(=O)c1cc(Cl)c(N)cc1OC
inactive: [1] | [2] | [3] | [4] | [5] | [6]

C[C@H](/C=C/[C@H](C)C(C)(C)O)[C@H]1CC[C@H]2/C(=C/C=C3C[C@@H](O)C[C@H](O)C3)CCC[C@]12C
active: [3] 30 µM
inactive: [1] | [2] | [4] | [5]

CC(C)(O)C#CC(C)(C)O
inactive: [1] | [2] | [3] | [4] | [5]

CC(=O)c1sc(C)nc1C
inactive: [1] | [2] | [3] | [4] | [7] | [6]

CC(O)[C@@H]1NC(=O)[C@H](Cc2ccccc2)NC(=O)[C@H](C(C)O)NC(=O)[C@H](CCCCN)NC(=O)[C@H](Cc2c[nH]c3ccccc23)NC(=O)[C@H](Cc2ccccc2)NC(=O)[C@H](Cc2ccccc2)NC(=O)[C@H](CC(N)=O)NC(=O)[C@H](CCCCN)NC(=O)[C@@H](NC(=O)CNC(=O)[C@H](C)N)CSSC[C@@H](C(=O)O)NC(=O)[C@H](CO)NC1=O (stereo not given in full)
inactive: [1] | [2] | [3] | [4] | [5] | [6]

NCCN1CCNC1=O
inactive: [1] | [2] | [3] | [4] | [5] | [6]

CC(=O)N(O)CCCCCNC(=O)CCC(=O)N(O)CCCCCNC(=O)CCC(=O)N(O)CCCCCN
inactive: [1] | [2] | [3] | [4] | [6]

N=C(N)c1ccc2cc(OC(=O)c3ccc(N=C(N)N)cc3)ccc2c1
inactive: [1] | [2] | [3] | [4] | [5]

COc1ccc2cc([C@H](C)C(=O)O)ccc2c1
inactive: [1] | [2] | [3] | [4] | [7] | [6] | [14] | [15] | [16]

CCO
inactive: [1] | [2] | [3] | [4] | [5] | [6]

C[N+](C)(CCCCCC[N+](C)(C)C1c2ccccc2-c2ccccc21)C1c2ccccc2-c2ccccc21
inactive: [1] | [2] | [3] | [17]

C1OCOCO1
inactive: [1] | [2] | [3] | [4] | [5] | [6]

CC(=O)CC(C)=O
inactive: [1] | [2] | [3] | [4] | [5]

C[C@]12CCC(=O)C[C@@H]1CC[C@@H]1[C@@H]2CC[C@]2(C)C=CC[C@@H]12
inactive: [1] | [2] | [3] | [4] | [5] | [6]

O=C(CCCN1CCN(c2ccccn2)CC1)c1ccc(F)cc1
inactive: [1] | [2] | [3] | [4] | [5] | [6]

CCCCCC=CCC=CCCCCCCCC(=O)OCC
inactive: [1] | [2] | [3] | [17]
